SMILES strings stand for the structures. Results filed as inconclusive are left out. Activity calls are given as the source filed them. Calls follow the shape of the dose curve; as a rule, active = well fitted cell-killing curve with a large enough effect; inconclusive = small, poorly fitted or top-dose-only effect, or effect the other way; inactive = no such curve, though single readings can be large or run the other way.
Also: nearly all actives have a fitted effect of over 65% in size.
Potency is read from the fitted curve at half-maximal effect.

One experiment in a line: Quantitative High-Throughput drug screen in 47 multiple myeloma cell lines against the NCATS MIPE library collection: OCIMY7_PLB cell viability assay (AID 1918987). To be noted: OCI-MY7 myeloma viability, CellTiter-Glo ATP, 48 h; series mostly up to 45.8 µM. A digest of the protocol: (§1)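 Inhibition of viability over 48 h was scored by ATP content (CellTiter-Glo) in 500-cell wells. Zero and full viability were defined by media-only and DMSO-only wells.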
For orientation: In ATP-based viability assays light output follows the ATP content of the culture.
For `O=C(c1cncc(Br)c1)N1CCC(N2CCCC2)CC1`, the Potency result is “inactive”.
In the case of `COc1cc(C(C)C)c2c(c1)S(=O)(=O)N(COc1cc(=O)n3cccc(OCCN4CCCCC4)c3n1)C2=O`, the Potency was 11.8 µM (active).
The same measure, in the same setting: to `CC(=O)SC[C@@H](C)C(=O)N1CCC[C@H]1C(=O)N[C@@H](Cc1ccccc1)C(=O)O` belongs “inactive”.
Still for that read-out and setting: the same measure for `COc1ccc(CC2c3cc(OC)c(OC)cc3CC[N+]2(C)CCC(=O)OCCCCCOC(=O)CC[N+]2(C)CCc3cc(OC)c(OC)cc3C2Cc2ccc(OC)c(OC)c2)cc1OC` (centres undefined): 4.13 µM (active).
Same read-out and setting: to `CCN1CCN(Cc2ccc(-c3cc4c(N[C@H](C)c5ccccc5)ncnc4[nH]3)cc2)CC1` belongs “inactive”; to `CC(C)c1ccccc1Cc1cc(C(=O)Nc2ccc(S(=O)(=O)c3ccccc3C(C)(C)C)cc2)c(O)c(O)c1O`, 4.69 µM (active); to `COc1cc(Nc2ncc(F)c(Nc3ccc4c(n3)N(COP(=O)(O)O)C(=O)C(C)(C)O4)n2)cc(OC)c1OC`, 1.87 µM (active).
`Cc1c(NC(=O)OC[C@@H]2COCCN2)cn2ncnc(Nc3ccc4c(cnn4Cc4cccc(F)c4)c3)c12`: the Potency is 0.59 µM (active).
For the molecule `COc1cc(C)c(Sc2cnc(NC(=O)c3ccc(CNC(C)C(C)C)cc3)s2)cc1C(=O)N1CCN(C(C)=O)CC1` (centres undefined), the Potency was 10.5 µM (active).
`O=C(C=Cc1c(C(=O)O)[nH]c2cc(Cl)cc(Cl)c12)Nc1ccccc1`: the Potency entry was “inactive”.
In the case of `C[C@@H]1CN(CC(=O)Nc2ccc3c(c2)Cc2cccc(-c4cc(=O)cc(N5CCOCC5)o4)c2S3)C[C@H](C)O1`, the Potency is 1.32 µM (active).
Still for that read-out and setting: to `CC(C)(C)c1cc(NC(=O)Nc2ccc(-c3cn4c(n3)sc3cc(OCCN5CCOCC5)ccc34)cc2)no1` belongs “inactive”; to `COc1cc2c(Nc3ccc(NC(=O)c4ccccc4)cc3)ncnc2cc1OCCCN1CCOCC1`, 2.64 µM (active); to `COC(=O)C1=C(C)NC(C)=C(C(=O)OCCN2CCN(C(c3ccccc3)c3ccccc3)CC2)C1c1cccc([N+](=O)[O-])c1` (centres undefined), “inactive”.

The next experiment can be described thus: Quantitative High-Throughput drug screen in 47 multiple myeloma cell lines against the NCATS MIPE library collection: OCIMY5_PLB cell viability assay (AID 1918988). To be noted: OCI-MY5 myeloma viability, ATP luminescence, 48 h; series mostly up to 45.8 µM. In a few lines:
as §1
Regarding `Cc1cccc(C=NNc2cc(N3CCOCC3)nc(OCCc3ccccn3)n2)c1`, the Potency was 23.5 µM (active).
As for `C[C@@H]1COC(Nc2ccc3ncnc(Nc4ccc(OCc5nccs5)c(Cl)c4)c3c2)=N1`, the Potency was 2.96 µM (active).
Still for that read-out and setting: to `CC(=O)c1c(C)c2cnc(Nc3ccc(N4CCNCC4)cn3)nc2n(C2CCCC2)c1=O` belongs 11.8 µM (active); to `COc1ccc(OC)c(-c2nnc3ccc(-c4ccc(OC)c(O[C@@H]5CCOC5)c4)nn23)c1`, 16.6 µM (active); to `Cc1ccc(CN2CCNCC2)cc1NC(=O)CNc1ccc(F)c(F)c1`, 18.7 µM (active).
Same read-out and setting: to `CC(C)c1ccccc1Cc1cc(C(=O)Nc2ccc(S(=O)(=O)c3ccccc3C(C)(C)C)cc2)c(O)c(O)c1O` belongs 4.69 µM (active).
On the same count and under the same terms, to `Cc1c(NC(=O)OC[C@@H]2COCCN2)cn2ncnc(Nc3ccc4c(cnn4Cc4cccc(F)c4)c3)c12` belongs 0.0166 µM (active).
Take `C[C@]12CC[C@H](O)CC1=CCC1C2CC[C@]2(C)C(n3cnc4ccccc43)=CCC12` (some centres undefined): the Potency was 18.7 µM (active).
In the case of `O=C(C=Cc1c(C(=O)O)[nH]c2cc(Cl)cc(Cl)c12)Nc1ccccc1`, the Potency result was “inactive”.
For the molecule `Cc1ccc2nc(NC(=O)CSc3nc4c(c(=O)n3-c3ccccc3)SCC4)sc2c1`, the Potency is 7.43 µM (active).
Still for that read-out and setting: the same measure for `Cc1coc2c1C(=O)C(=O)c1c-2ccc2c1CCCC2(C)C`: 14.8 µM (active); for `CCCn1c(=O)c2[nH]c(-c3cnn(Cc4cccc(C(F)(F)F)c4)c3)nc2n(CC)c1=O`: 23.5 µM (active).
For `CC(C)(C)c1cc(NC(=O)Nc2ccc(-c3cn4c(n3)sc3cc(OCCN5CCOCC5)ccc34)cc2)no1`, the Potency is 9.35 µM (active).
Same read-out and setting: to `CCCCCCCCCC(=O)N[C@@H](Cc1c[nH]c2ccccc12)C(=O)N[C@H](CC(N)=O)C(=O)N[C@@H](CC(=O)O)C(=O)N[C@@H]1C(=O)NCC(=O)N[C@@H](CCCN)C(=O)N[C@@H](CC(=O)O)C(=O)N[C@H](C)C(=O)N[C@@H](CC(=O)O)C(=O)NCC(=O)N[C@H](CO)C(=O)N[C@@H]([C@@H](C)CC(=O)O)C(=O)N[C@@H](CC(=O)c2ccccc2N)C(=O)O[C@@H]1C` belongs “inactive”; to `CN(C)c1nc(Cc2ccc(NC(=O)c3ccc4ccccc4c3)cc2)nc(Cl)c1CC(=O)O`, 1.66 µM (active).
